Source: PubChem BioAssay
Pf Dd2 inh: inhibitors of Plasmodium falciparum Dd2 growth | 4.3% of 120,000 active | P. falciparum Dd2 growth, SYBR Green, 72 h | Potency, µM (doses to about 28.9 µM), actives largely listed as inhibitors; active means well fitted inhibition curve with a large enough effect; further: nearly all actives have a fitted effect of over 65% in size
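Readout: SYBR Green fluorescence, 485 nm excitation, 535 nm emission, after ~16 h lysis at 37C. Before that, Dd2-infected red cells (2.5% hematocrit) grew 72 h with compound, 29 uM top final concentration.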
Numbers stand for hits; i = inactive. Many of the other results were omitted from the sample, so hits are more common in it than they were.

SMILES	Pf Dd2 inh
O=C(NCc1ccc(F)cc1)C1(CCO)CCN(c2ncccn2)C1 (configuration not stated)	i
COCCNC(=O)c1c(C)oc2c1CN(Cc1cccc(F)c1)CC2	5µM
COc1cc(OC)cc(-c2nc(-c3nnn4c3COC(c3ccc(Cl)cc3)C4)no2)c1 (configuration not stated)	i
COC(=O)c1c(NC(=O)CCCOc2ccccc2C)sc2c1CCC(C)C2 (configuration not stated)	i
COc1ccc(Cl)cc1NC(=O)c1c(NCc2ccc(C)o2)sc2c1CCCCC2	14.1µM
COc1ccc(-c2nc3c(c(=O)[nH]2)CCN(C(=O)c2cc(Cl)ccc2OC)C3)cc1	10µM
COc1ccc(CNC(=O)[C@@H]2Cc3nc[nH]c3CN2Cc2ccc(C(=O)O)cc2)cc1	i
C[C@H]1[C@@H]2[C@@H](O)C([C@H](C)C(=O)N3CCCCC3)CC[C@@]2(C)CC[C@@H]1NC(=O)Nc1cccc(F)c1 (some centres not stated)	i
CC(=O)Nc1ccc(NC(=O)CN2C(=O)NC3(CCS(=O)(=O)CC3)C2=O)cc1	i
COc1ccc(C2(C(=O)N3CCCC(c4nc(-c5ccccc5)no4)CCNC(=O)CC3)CC2)cc1 (configuration not stated)	7.9µM
CCNC(=O)C1(c2ccc(NC(=O)C(C)C)cc2)CCCCC1	i
CC(C)c1ccc(NC(=O)c2ccc3c(c2)CCN3S(=O)(=O)c2ccccc2)cc1	8.9µM
CN1CCN(Cc2nc(C3(O)CCN(CC4CC4)CC3)cs2)CC1	i
c1cncc(CN2CCC(OC3CCN(Cc4ccncc4)CC3)CC2)c1	i
Cc1ccc(C(=O)c2cn(Cc3ccccc3F)c3cc4c(cc3c2=O)OCCO4)cc1	i
CCOc1ccccc1CNC(=O)c1cc2cn(C3CCCC3)cc2s1	12.6µM
Cc1cc2nc(-c3ccc(OCc4ccccc4Cl)cc3)cc(C(F)(F)F)n2n1	i
CCCCN(CCCNC(=O)c1cc(Nc2ccc(OC)c(OC)c2)nc2ccccc12)Cc1ccccc1	2.24µM
CCN(CC)C(=O)Cn1c(=O)cc(C)c2c(C)nn(-c3cccc(Cl)c3C)c21	i
CN1CCN(c2ccc(-c3cc4c(ccn4C)c(C(=O)NCc4cccnc4)n3)cc2)CC1	6.31µM
O=C(NCCc1ccccc1)c1ccc2c(c1)N(Cc1ccccc1F)C(=O)c1ccccc1S2=O (configuration not stated)	i
COc1ccccc1NC(=O)Cn1c(=O)n(-c2ccccc2Cl)c(=O)c2sc3ccccc3c21	i
CNC(=O)C1(N2CCC[C@H]2C(=O)N2CCCCC2)COC1	i
CCOC(=O)c1c(C)sc(-c2c(-c3ccc(OC)c(F)c3)[nH]c3[nH]c(=O)[nH]c(=O)c23)c1O	i
O=C1Nc2ccccc2CC12CCCN(Cc1ccc(C(F)(F)F)cc1)C2 (configuration not stated)	i
SMILES	Pf Dd2 inh
CN(Cc1ccccc1)Cc1cc(C[C@@H]2CC[C@H](O)[C@@H](CN)O2)no1	i
COc1ccc(CC(=O)NC2CCN(c3cc(-c4ccc(F)cc4)[nH]n3)C2)cc1 (configuration not stated)	i
CS(=O)(=O)N1CCC(OC2CCN(C(=O)c3ccccc3Cl)CC2)CC1	i
COc1ccccc1CN1CCCC(CN(CCN(C)C)C(=O)c2ccccc2OC)C1 (configuration not stated)	i
COc1ccc(C(=O)Nc2ccc3nc(N4CCC(C)CC4)cc(C)c3c2)cc1	i
O=c1n(Cc2ccc(Cl)cc2)nc2n1CCCC2	i
CN(C)C(=O)CN1CCCC(CO)(CC2CC2)C1 (configuration not stated)	i
Cc1cn2nnc(C(=O)NCCC3=CCCCC3)c2c(=O)[nH]1	10µM
O=C(NC(=O)c1cccc(F)c1)Nc1ccc(-c2cc(C(F)(F)F)nn2-c2ccccc2)cc1	i
Cc1ccc(Cn2cc(C(=O)c3ccc4c(c3)OCO4)c(=O)c3cc(C)ccc32)cc1	10µM
COCCN1CC(CO)C2(CCN(Cc3cccc(Cl)c3)CC2)C1 (configuration not stated)	10µM
CCOc1ccc(NC(=O)N2CCCC(Cn3cnc4cccnc43)C2)cc1 (configuration not stated)	i
COCCN1CC(CO)C2(CCN(Cc3cccc(C#N)c3)CC2)C1 (configuration not stated)	i
CN(C)C(=O)N1CCC2(C1)C(=O)N(CCc1ccccc1)c1ccccc12 (configuration not stated)	i
CCOc1ccc(C2c3[nH]c4ccccc4c3CCN2C(=O)Cc2cccc(OCC)c2OCC)cc1 (configuration not stated)	11µM
Cc1ccc(N2CC(c3noc(-c4ccc5ccccc5n4)n3)CC2=O)cc1 (configuration not stated)	i
OCc1cc2n(n1)CCCN(Cc1cccc(OCc3ccccn3)c1)C2	i
COc1ccc(-c2cc(C[C@H]3CNCC[C@H]3CC(=O)N3CCN(C)CC3)no2)cc1	i
CCOc1ccccc1CNCc1c(C(=O)O)n(Cc2ccccc2)c2cc(OC)ccc12	i
Cc1cccc(C(=O)Nc2c(C(=O)N3CCN(c4ccc(F)cc4)CC3)oc3ccccc23)c1	13µM
CCc1ccc(NC(=O)CSC2=Nc3ccccc3C3=NC(CC(=O)NC4CCCCC4)C(=O)N23)cc1 (configuration not stated)	i
CC(C)c1ccc(NC(=O)CSC2=Nc3ccccc3C3=NC(CCC(=O)NCc4ccc(F)cc4)C(=O)N23)cc1 (configuration not stated)	i
COc1ccc(-c2cc(C[C@H]3CNCC[C@H]3CC(=O)NCc3ccccc3OC)no2)cc1	10µM
COc1ccc2[nH]c3c(c2c1)CCNC31CCN(C(=O)Cc2ccncc2)CC1	i
COc1ccc(C(=O)c2cn(Cc3cccc(C)c3)c3cc4c(cc3c2=O)OCCO4)cc1OC	7.9µM
SMILES	Pf Dd2 inh
O=C(NCC(c1ccc2c(c1)OCO2)N1CCN(c2ccc(F)cc2)CC1)c1cccc([N+](=O)[O-])c1 (configuration not stated)	i
COCC(=O)N1CCCC(c2nc(-c3cccnc3)no2)CCNC(=O)CC1 (configuration not stated)	i
O=C(NC1CC1)[C@@H]1C[C@H](Oc2cccnc2)CN1C(=O)c1ccc2ncccc2c1	i
CCNC(=O)c1cccnc1OC1CCN(C(=O)C2CCOCC2)C1 (configuration not stated)	i
Cc1ccc(NC(=O)c2sc(-n3nc(C)c(Cc4ccc5c(c4)OCO5)c3C)nc2C)cc1Cl	i
COc1ccc(S(=O)(=O)N2CCCCC2)cc1C(=O)Nc1cccc(C(F)(F)F)c1	i
CC1Oc2ccc(NS(=O)(=O)c3cccc(Cl)c3)cc2CN(Cc2ccccc2F)C1=O (configuration not stated)	i
Cc1cc(C)c(S(=O)(=O)NCC(c2cccs2)S(=O)(=O)c2ccccc2)c(C)c1 (configuration not stated)	i
COc1cccc(C(=O)NC2CCN(c3cc(-c4cccs4)[nH]n3)CC2)c1	i
CC(C)NC(=O)N[C@H]1C[C@H]2C(=O)NC[C@@H](CCC(=O)NCc3ccccc3)N2C1	i
CCc1cccc(C)c1NC(=O)Cn1c(C)cc2nc3n(c(=O)c21)CCCCC3	i
COC(=O)CNC(=O)N1CCCCCCn2c(nnc2-c2ccc(F)cc2)CC1	i
Cc1ccccc1CN1CCC(CNc2ncnc3onc(-c4ccc(Cl)cc4)c23)CC1	8.91µM
CCOc1ccc(Br)cc1C1NC(=O)c2c(sc3c2CCN(C)C3)N1 (configuration not stated)	i
Cc1cc(F)ccc1NC(=O)c1ccc2nc(Cc3ccccc3)oc2c1	i
CCCCCn1c(=N)n(CC(O)COc2cccc(C)c2)c2ccccc21 (configuration not stated)	1µM
O=C(C1CC1)N1CCN(Cc2ccccc2)CC(O)C1 (configuration not stated)	i
COc1cc2c(C(=O)N3CCN(c4cccc(C(F)(F)F)c4)CC3)cn(CC(C)C)c(=O)c2cc1OC	8.9µM
COc1cccc(CNCC2CNCCO2)c1OCCN1CCOCC1 (configuration not stated)	i
COc1ccc(CC(=O)N2CCc3c(cnc(C)c3CNC(=O)c3ccc4c(c3)OCO4)C2)cc1	i
CCOc1ccc(NC(=O)c2cc(S(=O)(=O)N3CCOCC3)ccc2F)cc1	i
